Measured values reported in PubChem BioAssay AID623911 (Vanderbilt High Throughput Screening Facility, 2012).
The campaign covered roughly 2,100 compounds. About 770 (37%) were called active. The list shows a part of the results. Unmarked numbers belong to inactive results.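 Rule for the calls: active = by-eye trace score of 1 for enhancers or -1 for inhibitors, so actives lie on both sides (some results past the limit were not filed as active); inactive = score 0, or 3 fluorescent, or 4 baseline rise.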

biological target: G protein-activated inward rectifier potassium channel 2 (Homo sapiens) + G protein-activated inward rectifier potassium channel 1 (Homo sapiens) (UniProt P48051+P48549); experiment: GIRK1/2 thallium flux modulators, retest, confirmation, cell-based, HEK293 rmGlu8/hGIRK1/2, FluoZin-2 (AID 623911); conditions: HEK293 rmGlu8/hGIRK1/2, thallium flux FluoZin-2; actives lie on both sides; glutamate co-added at its EC20 level
Sequence (P48051 whole entry, looked up): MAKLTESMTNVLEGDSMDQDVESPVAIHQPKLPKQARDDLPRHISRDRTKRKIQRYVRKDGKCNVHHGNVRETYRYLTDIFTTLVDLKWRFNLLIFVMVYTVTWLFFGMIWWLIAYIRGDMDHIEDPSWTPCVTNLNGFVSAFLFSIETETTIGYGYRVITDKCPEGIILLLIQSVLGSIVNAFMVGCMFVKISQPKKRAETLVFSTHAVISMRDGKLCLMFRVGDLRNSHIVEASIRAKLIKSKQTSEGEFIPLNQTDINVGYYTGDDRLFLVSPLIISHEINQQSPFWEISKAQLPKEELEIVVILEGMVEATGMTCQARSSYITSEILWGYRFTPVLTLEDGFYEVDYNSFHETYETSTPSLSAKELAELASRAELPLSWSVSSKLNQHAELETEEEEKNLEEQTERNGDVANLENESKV
Sequence (P48549 whole entry, looked up): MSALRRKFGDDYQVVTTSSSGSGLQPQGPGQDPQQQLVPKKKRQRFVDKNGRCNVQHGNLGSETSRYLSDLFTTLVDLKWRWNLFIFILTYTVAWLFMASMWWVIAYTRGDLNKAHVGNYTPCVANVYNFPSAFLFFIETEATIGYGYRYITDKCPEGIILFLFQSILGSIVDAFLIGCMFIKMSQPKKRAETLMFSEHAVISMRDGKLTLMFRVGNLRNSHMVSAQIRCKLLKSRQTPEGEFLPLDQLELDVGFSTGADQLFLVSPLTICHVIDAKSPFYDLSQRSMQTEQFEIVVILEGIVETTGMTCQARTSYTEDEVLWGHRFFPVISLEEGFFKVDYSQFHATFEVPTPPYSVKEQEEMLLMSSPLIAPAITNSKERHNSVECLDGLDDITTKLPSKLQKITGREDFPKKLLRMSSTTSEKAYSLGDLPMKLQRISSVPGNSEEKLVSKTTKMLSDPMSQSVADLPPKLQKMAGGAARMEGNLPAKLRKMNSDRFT

SMILES | manual score
COc1ccc(C(=O)Nc2ccc(S(=O)(=O)NCc3ccco3)cc2)cc1OC | 0
CCn1c(-c2cc3c(C(F)(F)F)nn(C)c3s2)n[nH]c1=S | 0
CNC(=S)N/N=C(\C)c1ccc(Cl)s1 | 1 (active)
Cc1nc2ccc(NS(=O)(=O)c3ccc4c(c3)OCCO4)cc2s1 | 0
C=CCn1c(=S)[nH]c2ccccc2c1=O | 1 (active)
O=C(Nc1nc2ccc(Cl)cc2s1)c1ccc(Br)o1 | 0
CCN(CC)c1nc(C)nc2c1cnn2CCc1ccccc1 | 0
O=C(NC(=S)Nc1ccccc1N1CCCC1)c1ccc(-c2cccc([N+](=O)[O-])c2)o1 | 0
CC(C)OCCCNC(=O)c1cccc(NC(=O)c2ccccc2)c1 | 0
CSC(=O)NC12CC3CC(CC(C)(C3)C1)C2 | 0
COc1ccc(CNCCC(c2ccc(F)cc2)c2ccc(OC)cc2)cc1 (stereo not drawn) | -1 (active)
CCOC(=O)c1cc2n(c1N)-c1ccccc1C2=O | 3
CCCOc1ccc(/C=N/NC(=O)C(=O)Nc2ccccn2)cc1 | 0
Cc1ccc(-n2[nH]c(C)c(/C=N/c3ccccn3)c2=O)cc1 | 0
O=C(NC(=S)Nc1cccc(Cl)c1N1CCCC1)c1ccc(-c2cccc([N+](=O)[O-])c2)o1 | 0
CCCCn1c(SC(C)C(N)=O)nc2cc(C(=O)OC)ccc2c1=O (stereo not drawn) | 0
Cc1cccc(C)c1NC(=S)NC(=O)c1ccccc1F | 1 (active)
Cc1ccc(C(=O)CC(=O)c2cc(Cl)ccc2O)cc1 | 0
CCC(CC)c1nnc(NC(=O)c2ccc3ccccc3n2)s1 | 0
O=C(O)CCCCCNc1nc2ncn(Cc3ccccc3)c2c(=O)[nH]1 | 0
O=C(CSCc1ccccc1)N=Nc1c(O)[nH]c2ccccc12 | 0
C/C(=N\NC(=S)Nc1cccc(C)c1)c1cccc(N)c1 | 0
CC(C)N=c1scc(-c2cccs2)n1/N=C/c1ccc(O)c(O)c1O | 0
CCOC(=O)C(CC)Sc1nnc(COc2ccc(C)cc2)n1-c1ccccc1 (stereo not drawn) | -1 (active)
O=C(Nc1nnc(-c2ccc(Cl)cc2)o1)c1cccc(N2C(=O)CCC2=O)c1 | -1 (active)
O=C(N/N=C1/C(=O)c2cccc3cccc1c23)c1ccc(Cl)cc1 | 1 (active)

SMILES | manual score
CCCN(CCC)C(=O)CSc1nc2ccccc2c(=O)n1C1CCCC1 | -1 (active)
COc1ccc(C(=O)NC(=S)N(Cc2ccccc2)Cc2ccccc2)cc1 | 1 (active)
C=CCCCCCCCCc1nc(=S)[nH][nH]1 | 1 (active)
CCCCn1c(=O)nc2n(-c3ccccc3)c3ccccc3cc-2c1=O | 0
Cc1ccc2c(Cl)cc(Cl)c(OCC(=O)NCc3ccco3)c2n1 | 1 (active)
C=C(C)C1CC=C(C)/C(=N/NC(=O)c2ccc(NC(=O)CCC)cc2)C1 (stereo not drawn) | 0
COc1ccccc1OCC(=O)Nc1sc2c(c1C(=O)NCC1CCCO1)CCC2 (stereo not drawn) | 0
COc1cc2cnncc2cc1OC | 0
O=C(N/N=C/c1c(Cl)cccc1Cl)c1cccc(F)c1 | 0
CCCCCCc1cc2cc(C(=O)NC)c(=N)oc2cc1O | 3
CCn1c(=S)[nH]c2cc(C(=O)OC)ccc2c1=O | 0.5
CC(C)(C)c1ccc(SCC(N)=O)cc1 | 0
Cc1cc(/C=c2/sc3nc4ccccc4n3c2=O)c(C)n1-c1ccccn1 | 0
Cc1cccc(-c2nc(CN3CCCC(C(=O)NC4CCCCC4)C3)c(C)o2)c1 (stereo not drawn) | -1 (active)
Cc1ccc(C)c(N2CCN(C(=O)CCCOc3cc(=O)n(C)c4ccccc34)CC2)c1 | 0
Cc1sc2ncnc(N(C)Cc3cccs3)c2c1C | -1 (active)
CCCN(CCC)C(=S)NC(=O)c1ccc(-c2ccccc2)cc1 | 1 (active)
COc1ccc(-c2c3c(=O)n(C)c(=O)n(C)c3cn2-c2ccccc2)cc1 | 0
Cc1cccc(-n2c(C)nc3sccc3c2=O)c1 | 0
O=C(NN=C1c2ccccc2-c2ccccc21)c1ccccc1Br | 0
Oc1ccc2ccc3cccc[n+]3c2c1 | 3
C=CCn1c(=S)[nH]c2nc3c(cc2c1=O)CCCC3 | 1 (active)
CCCCN(C)S(=O)(=O)c1ccc(C(=O)Nc2nnc(-c3cccs3)o2)cc1 | 1 (active)
CCCN(CC1CC1)C(=S)Nc1ccc(Oc2ccccc2)cc1 | 1 (active)
Fc1cccc2sc(Nc3nc4ccccc4s3)nc12 | 0
O=C(O)C1C2C=CC(C2)C1C(=O)NCCc1cccc(Cl)c1 (stereo not drawn) | 0.5

SMILES | manual score
O=S(=O)(c1ccccc1)N1CCN(C(=S)Nc2ccc(F)cc2)CC1 | 0
CC(C)c1ccc2occ(-c3nn[nH]n3)c(=O)c2c1 | 0
COC(=O)C1CCCN1C(=O)c1cccs1 (stereo not drawn) | 0
CC(C)n1c(-c2ccc(C(C)(C)C)cc2)n[nH]c1=S | 0
CC(=O)c1cccc(NC(=O)CCOc2ccccc2)c1 | 0
O=C(OCCN1C(=O)c2cccc3c(N4CCOCC4)ccc(c23)C1=O)c1cccc(Cl)c1 | 3
CC(C)C1Cc2c(sc3c2c(=O)n(Cc2ccccc2)c2nncn32)CO1 (stereo not drawn) | 1 (active)
CCOc1cc2[nH]c(=S)n(C(C)C)c(=O)c2cc1OCC | 1 (active)
COc1ccc(NC(=O)CSc2nc3ccccc3c(=O)n2CCCN2CCCCC2)c(OC)c1 | -1 (active)
CCOC(=O)C1=C(NC(=S)NC(=O)c2ccccc2)c2ccccc2CC1(C)C | 0
Cn1c(=O)c(NCCO)c2c3c(cccc31)C(=O)c1ccccc1-2 | 3
O=c1c2c(nc3c(-c4ccccc4)c[nH]n13)CCCC2 | 0
CCN(C(=O)CN1CCN(c2ccccc2O)CC1)c1c(N)n(Cc2ccccc2)c(=O)[nH]c1=O | 0
NC(=O)CSc1ncnc2c1cnn2Cc1ccccc1 | 0
CC1(C)CC(c2nc(-c3ccc(Br)cc3)cs2)CCS1 (stereo not drawn) | 0
O=C(NNc1ccccc1Br)C(=O)n1ccc2ccccc21 | 0
Cc1ccc(-c2nnn(CC(=O)N3CCCCC3)n2)c(-n2cnnn2)c1 | 0
Cc1ccc(N(C(=O)CCC(=O)Nc2cc(C)on2)C(C(=O)NC2CCCC2)c2cccs2)cc1 (stereo not drawn) | -1 (active)
Cc1ccccc1NC1=C(Cl)C(=O)OC1OC(=O)c1ccco1 (stereo not drawn) | 0
O=C(Nc1nnc(-c2ccc3c(c2)CCCC3)o1)c1ccccc1Cl | 1 (active)
Cc1ccc(C)n1-c1ccc(-c2nnco2)cc1 | 0
Cc1ccccc1C(=O)NNC(=S)NC(=O)c1ccccc1 | 1 (active)
COC(=O)Nc1nnc(Cc2ccc(Cl)cc2)s1 | 0
C=CCN(CC=C)C(=S)NC(=O)c1ccc(C)c(Br)c1 | 1 (active)
O=C(NC(=S)Nc1ccccc1N1CCCC1)c1ccccc1[N+](=O)[O-] | 0
COc1ccc(S(=O)(=O)NCCCCCC(=O)NCCCN2CCOCC2)cc1 | 0

SMILES | manual score
Fc1ccc(-c2nnc3ccc(N4CCc5ccccc5C4)nn23)cc1 | 0
Cc1cccc(C(=O)N2CCC(Cc3ccccc3)CC2)c1[N+](=O)[O-] | -1 (active)
Cc1ccc(S(=O)(=O)N2CCN(C)CC2)cc1-c1nnc2c3ccccc3c(C)nn12 | 0
Cc1onc(-c2c(F)cccc2Cl)c1C(=O)OCn1nnc2ccccc2c1=O | -1 (active)
Cc1c(N2C(=O)CS/C2=N\N=C\c2ccccc2O)c(=O)n(-c2ccccc2)n1C | 0
CCOC(=O)c1c(C)oc2ccc(O)c(CN3CCCCC3)c12 | -1 (active)
COC(=O)c1sccc1NC(=O)CSc1ccccc1NS(=O)(=O)c1ccccc1Cl | 0
COc1ccc2c(c1)Sc1ccccc1N2CCN(C)C | -1 (active)
COc1ccc(NC2=Nc3cccc4cccc2c34)cc1OC | 0
CCCCN(CCCC)S(=O)(=O)c1ccc(NC(=O)c2ccc([N+](=O)[O-])cc2Cl)cc1 | 0
Cc1ccc(C2CC2C(=O)NNC(=S)Nc2cccc(C)c2)cc1 (stereo not drawn) | 0
CCOC(=O)c1sc(NC(=S)NC(=O)c2ccco2)nc1C | 1 (active)
CCOC(=O)c1c(-c2ccc(C)o2)csc1NC(=S)NC(=O)N(C)C | 1 (active)
Fc1ccccc1NC(=S)NN(Cc1ccccc1)c1ccccc1 | -1 (active)
O=C(/C=C/c1ccc(Cl)cc1)NC(=S)NN1CCCCC1c1cccnc1 (stereo not drawn) | 0
O=C(NNC(=O)c1cccs1)Nc1cccc(Cl)c1 | 1 (active)
O=C(NC(=S)Nc1ccc2c(c1)OCCO2)c1ccccc1 | 0.5
CC1CCN(c2c([N+](=O)[O-])c(=O)oc3ccccc23)CC1 | 0
CCOC(=O)C(C)Oc1ccc2c(CC)cc(=O)oc2c1C (stereo not drawn) | 0
CC1(C)Cc2ccccc2-c2nnc(SCC(=O)Nc3nc4ccccc4s3)n21 | 0
CCOC(=O)C(C)Sc1nc2c(cnn2-c2ccc(C)cc2)c(=O)[nH]1 (stereo not drawn) | 0
Cc1c(NC(=S)NC(NC(=O)CC(C)C)C(Cl)(Cl)Cl)c(=O)n(-c2ccccc2)n1C (stereo not drawn) | 0
CC1CCCCN1CCCn1c(=S)[nH]c2ccccc2c1=O (stereo not drawn) | 0
O=C(/C=C/c1ccccc1)c1cc(Br)ccc(=O)c1O | 1 (active)
COc1ccc(OC)c(S(=O)(=O)N(C)CC(=O)N2CCN(c3ccccc3F)CC2)c1 | 0
